In all, about 50,000 compounds went through this assay and about 800 (1.6%) showed an effect of 50% or more. The sample holds strong results, similar compounds and a random draw of the others, so the mix is not that of the screen.

The target of the test is Bcl-2-like protein 10 (Homo sapiens) (UniProt Q9HD36). Nature of the test: TR3 peptide-Bcl-B binding displacers, biochemical primary FP assay, phenotype converters (AID 1240).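 Note: 0% = Bcl-B with tracer peptide and DMSO and 100% = tracer peptide lacking Bcl-B.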 The conditions noted are these: GST-Bcl-B / FITC-TR3 peptide fluorescence polarization; stronger effect = higher value; compound at 3.75 mg/L. (Fluorescence polarisation rises when a labelled molecule tumbles more slowly, as on binding a larger partner.)
Bcl-2-like protein 10 (Homo sapiens), sequence (Q9HD36 whole entry, looked up): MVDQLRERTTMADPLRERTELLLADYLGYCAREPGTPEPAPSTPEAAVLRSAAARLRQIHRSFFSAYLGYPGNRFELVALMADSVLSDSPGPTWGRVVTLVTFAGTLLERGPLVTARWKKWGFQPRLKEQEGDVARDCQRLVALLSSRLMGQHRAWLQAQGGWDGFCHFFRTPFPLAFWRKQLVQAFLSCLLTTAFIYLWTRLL
With `C=C(C)CSc1nnc2n(-c3ccc(OC)cc3)c(=O)c3c4c(sc3n12)CCCC4`, the displacement was found to be 3%.

Regarding `Cc1ccc(/C=C/C(=O)N2CCN(c3ccccc3)CC2)o1`, the displacement was 3.6%.

Regarding `CCCC1=NN2C(=N)/C(=C/c3ccc(-c4ccc(C(=O)OCC)cc4)o3)C(=O)N=C2S1`, the displacement is 164%.

Take `O=C(Cc1ccc(Br)cc1)N1CCN(c2ccccc2)CC1`: the displacement was found to be 9.8%.

With `CC(=NCCc1ccccc1)c1c(C(F)(F)F)[nH]n(-c2nc3ccccc3s2)c1=O`, the displacement came out at -8.3%.

Take `Cc1ccc(-c2ccc(OCC(=O)Nc3ccccc3C(N)=O)cc2)cc1`: the displacement came to 4.4%.

As to `COc1cc2c(C)nc3c(cnn3-c3ccccc3)c2cc1OC`, the displacement worked out at -5.8%.

In the case of `O=C1NC(=O)N(c2ccccc2)C(=O)/C1=C\c1ccc(-c2ccc([N+](=O)[O-])cc2Br)o1`, the displacement is -14.8%.

As to `Cc1ccccc1OCC(=O)N1N=C(c2ccc(F)cc2)CC1(O)C(F)(F)F` (configuration not stated), the displacement was -4.5%.

Consider `C=CCOc1ccc(/C=C2/C(=O)NC(=O)N(c3cccc(C)c3)C2=O)cc1OCC`, for which the displacement stood at 126%.

`Cc1ccc(-c2[nH]n3c(=O)cc(-c4ccccc4)nc3c2C)cc1`: the displacement is 15.2%.

For `CC(=O)NCCc1c(C)n(Cc2ccccc2)c2ccccc12`, the displacement is 20.2%.

Take `Cc1sc(NC(=O)c2ccc(Br)o2)c(C(N)=O)c1C`: the displacement came to 10%.

Turning to `Cc1cccc(N2C(=O)NC(=O)/C(=C/c3ccc(-c4ccc(C(=O)O)cc4)o3)C2=O)c1`, the displacement was -58.8%.

Consider `O=C(c1cccc(F)c1)N1CCN(C(=O)c2cccc(Cl)c2)CC1`, for which the displacement was -18.6%.

For the compound `CC1=Nc2ccccc2/C1=C\c1c(O)n(-c2ccccc2)c(=O)[nH]c1=O`, the displacement is -3.1%.

As for `COc1ccccc1NC(=O)C1=C(C)NC(=O)NC1c1cccc([N+](=O)[O-])c1` (configuration not stated), the displacement was -7.1%.

For `CCOC(=O)C1=C(O)/C(=C/c2ccc(OCC)cc2)SC1=Nc1ccc([N+](=O)[O-])cc1`, the displacement stood at 122%.

For the compound `COc1ccc(Cl)cc1C(=O)Nc1cccc2nsnc12`, the displacement came to 12.8%.

In the case of `COc1ccccc1C(=O)N1CCN(Cc2ccccc2[N+](=O)[O-])CC1`, the displacement was found to be 1.5%.

Turning to `COc1ccc(C2=NN(C(=O)CCC(=O)O)C(c3ccccc3F)C2)cc1` (configuration not stated), the displacement stood at 12.3%.

As to `CC(NC(=O)c1ccc(F)cc1)C1CC1` (configuration not stated), the displacement was 4.6%.

Consider `O=C(O)CCC(=O)Nc1ccc(CC(=O)O)cc1`, for which the displacement came to 21.4%.

For `CCN1C(=O)/C(=C\c2cccc(OCc3cccc4ccccc34)c2)SC1=S`, the displacement is 4.6%.

As to `O=C(CN1C(=O)CCC1=O)NCCc1ccccc1`, the displacement came out at -5.5%.

With `COc1cccc(-c2csc(/C(C#N)=C/c3ccc(C)o3)n2)c1`, the displacement is -113%.

On to `CCc1ccc2oc(-c3ccc(C)c(NC(=O)c4cc(OC)cc(OC)c4)c3)nc2c1`, for which the displacement is 13.4%.

As to `CCc1cc2c(C)cc(=O)oc2cc1OC(C)=O`, the displacement was 10.1%.

For `COc1ccc(N2C(=O)NC(=O)/C(=C/c3ccc(-c4ccccc4[N+](=O)[O-])o3)C2=O)cc1`, the displacement was -46.3%.

`CC(=O)Nc1ccc(/C=C(/C#N)C(=O)NCc2ccco2)cc1`: the displacement came out at 9.4%.

Regarding `CCC(C(=O)Nc1cc(C(=O)OC)ccc1C(=O)OC)c1ccccc1` (configuration not stated), the displacement was 5%.

For the compound `COc1ccc(C2=N/C(=C/c3ccccc3OC)C(=O)N2c2ccccc2)cc1`, the displacement was 6.4%.

With `O=C1CC(c2ccccc2)CC2=C1C(c1ccc(F)cc1)Nc1ccccc1N2` (configuration not stated), the displacement was 2.3%.

Take `O=C1c2ccccc2C(=O)c2c(NC3CCCCC3)cccc21`: the displacement was -2.9%.

For `O=C1c2ccc([N+](=O)[O-])cc2C(=O)C1c1ccc2ccccc2n1` (configuration not stated), the displacement was 7.6%.

On to `CS(=O)(=O)N(CC(=O)O)c1ccc(F)cc1`, for which the displacement came out at 6.7%.

Take `O=C(Nc1cccc2nsnc12)c1ccco1`: the displacement is 4%.

As for `CC(=O)Oc1cc2ccccc2cc1O`, the displacement was 3.9%.

With `CCOc1ccc(/C=C2\SC(=S)N(c3ccc(OC)cc3)C2=O)cc1OC`, the displacement turned out to be 114%.

`O=C(CCN1C(=O)/C(=C/c2cccs2)SC1=S)Nc1cccc(F)c1`: the displacement is -21.4%.

In the case of `CCN(CC)c1ccc(NC(=O)c2ccc(Br)cc2)cc1`, the displacement was 9.2%.

Consider `CCOc1ccc2noc3c2c1C(=O)c1ccccc1-3`, for which the displacement came to 123%.

For the compound `COc1cccc(/C=c2/sc3nc4ccccc4n3c2=O)c1`, the displacement amounted to 92.4%.

On to `CCOC(=O)c1c(NC(C)=O)sc2cc(C(C)(C)C)ccc12`, for which the displacement was determined as -4.1%.

`Cc1ccc(/C=C/C(=O)Nc2cccc3cccnc23)o1`: the displacement came out at 91.4%.

On to `CCOc1ccc(Nc2cc(=O)n(C)c(=O)n2C)cc1`, for which the displacement is -4.6%.

Take `Cc1ccc(C(=O)Nc2cccc(NC(=O)c3ccco3)c2)cc1C`: the displacement was found to be 60.4%.

As for `O=C(NCCN1CCCC1=O)Nc1ccccc1`, the displacement was 10.9%.

For `O=[N+]([O-])c1cc(C(F)(F)F)ccc1N/N=C/c1ccc(F)cc1`, the displacement is 6.3%.

Take `CCN(CC)CCN1C(=O)C(O)=C(C(=O)/C=C/c2ccccc2)C1c1ccc(Br)cc1` (configuration not stated): the displacement came to 11.4%.

Consider `COc1ccc(OC(C)C(=O)Nc2ccc3c(c2)OCCO3)cc1` (configuration not stated), for which the displacement amounted to -4.5%.

Take `O=Cc1cc(Br)ccc1OCc1c(F)cccc1Cl`: the displacement stood at 0.3%.

As to `CNc1c(Cl)c(Cl)c(Cl)c2c1C(=O)c1ccccc1C2=O`, the displacement is 11.2%.

`CC(C)(C)c1ccc(-c2nn(CNc3cccc(Cl)c3)c(=S)o2)cc1`: the displacement worked out at 14%.

As to `COc1cccc(/C=C2\N=C(c3cccs3)OC2=O)c1OC`, the displacement came out at 59.5%.

With `COc1ccc(/C=C2\SC(N3CCCC3)=NC2=O)c(OC)c1`, the displacement is -18.5%.

For `CC1(C)CC(NC(=O)c2ccccc2F)CC(C)(C)N1`, the displacement was -12.3%.

For the compound `COc1ccc(C2=N/C(=C\N(C)C)C(=O)O2)cc1`, the displacement stood at -9%.

In the case of `O=C(NC(=S)Nc1ccccc1)c1ccccc1`, the displacement is 4.7%.

Take `Cc1cc(/C=C2\C(=O)NC(=O)N(C)C2=O)c(C)n1-c1ccc(N(C)C)cc1`: the displacement turned out to be 124%.

As to `C/C(=N/NC(=O)COc1ccc(C)cc1)c1ccc([N+](=O)[O-])cc1`, the displacement is 1.6%.

Regarding `Cc1cccc(N2C(=O)/C(=C/c3cc(C)n(C)c3C)C(=O)NC2=S)c1C`, the displacement is 111%.

Turning to `Cc1ccc(C=Nc2ccc(F)cc2)o1`, the displacement is 4.1%.

`CCN1C(=O)/C(=C\c2cn(CCOc3ccccc3)c3ccccc23)SC1=S`: the displacement was 20.9%.

`Cn1c(=O)c(N2CCCCC2)c2c3c(cccc31)C(=O)c1ccccc1-2`: the displacement turned out to be 147%.

Take `COc1ccccc1NC(=O)C1=C(C)NC(=S)NC1c1ccccc1OC` (configuration not stated): the displacement stood at 6%.

For the compound `N#Cc1c(-c2ccc(F)cc2)c(C#N)c2nc3ccccc3n2c1N`, the displacement is -8%.
